This passage reports outcome and AC50 results from PubChem BioAssay (EPA / NIEHS).

Assay [1] concerns the target Transcriptional activator Myb (Homo sapiens) (UniProt P10242). The experiment in a line: ATG_Myb_CIS: Attagene CIS-FACTORIAL HepG2 Assay for human Myeloblastosis (Myb) Proto-Oncogene Transcription Factor (AID 2282986). Particulars: HepG2 Attagene CIS-FACTORIAL Myb reporter transcription; actives raise or lower the signal. In short, it runs like this:
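Fluorescence signals from capillary electrophoresis of RT-PCR-amplified reporter cDNA give the read-out. Cells: HepG2 transfected with multiple cis-regulated reporter units. Exposure lasts 24 hours; DMSO defines baseline for gain or loss of signal.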

Assay [2] has as its target Nuclear respiratory factor 1 (Homo sapiens) (UniProt Q16656). The experiment in a line: ATG_NRF1_CIS: Attagene CIS-FACTORIAL HepG2 Assay for human Nuclear Respiratory Factor 1 (NRF1) Orphan Gene (AID 2282987). Conditions: HepG2 NRF1 cis-element reporter, Attagene multiplex; actives raise or lower the signal. In short, it runs like this:
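Transcriptional reporter readout, one component of a 52-endpoint multiplexed HepG2 panel. Exposure 24 h; mRNA detected via RT-PCR and fluorescent capillary electrophoresis; fitting in both directions against DMSO.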

Assay [3] is described as follows: ATG_NFI_CIS: Attagene CIS-FACTORIAL HepG2 Assay for human Nuclear Factor I (NFI) (AID 2282989). Conditions: HepG2 cis-regulatory reporter, NFI response element transcription; actives raise or lower the signal. In short, it runs like this: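 Transfected HepG2 liver cells, exposed 24 h, supplied total RNA for oligo(dT) reverse transcription and reporter-specific PCR. Labelled, HpaI-cut fragments were sized by capillary electrophoresis; DMSO set the baseline for bidirectional fitting.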

In assay [4] the target is Myc proto-oncogene protein (Homo sapiens) (UniProt P01106). The experiment in a line: ATG_Myc_CIS: Attagene CIS-FACTORIAL HepG2 Assay for human Myelocytomatosis (Myc) Proto-Oncogene Transcription Factor (AID 2282990). Conditions: HepG2, Attagene cis-reporter transcription factor activity; actives raise or lower the signal. The procedure, abridged: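 DMSO-normalised, bidirectionally fitted reporter mRNA signal. HepG2 cells transfected with cis reporter constructs, treated 24 h; transcripts detected by RT-PCR, 6-FAM primer extension and CE.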

The nature of assay [5]: ATG_NF_kB_CIS: Attagene CIS-FACTORIAL HepG2 Assay for human Nuclear Factor Kappa B (NF-kB) (AID 2282991). Conditions: HepG2 Attagene cis-factorial NF-kB reporter mRNA; actives raise or lower the signal. The procedure, abridged: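 HepG2, transient multi-reporter transfection, cis promoter elements (endogenous TFs). 24 h exposure. Total RNA → RT → PCR → 6-FAM label → HpaI → CE. Gain/loss vs DMSO.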

A short description of assay [6]: ATG_NRF2_ARE_CIS: Attagene CIS-FACTORIAL HepG2 Assay for human Nuclear Factor Erythroid 2 Related Factor 2 (NFR2) response to Antioxidant Response Elements (ARE) (AID 2282992).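 On AC50: reporter mRNA level measured by RT-PCR and capillary electrophoresis fluorescence.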 Conditions: HepG2 Attagene ARE/NRF2 reporter, transcription factor activity; actives raise or lower the signal. In short, it runs like this:
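Multiplexed reporter mRNA profiling in HepG2 after a 24 h chemical exposure. Curves fitted in both directions relative to DMSO negative control.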

Assay [7] in a line: ATG_Oct_MLP_CIS: Attagene CIS-FACTORIAL HepG2 Assay for human Octamer-Binding Transcription Factor (Oct) (AID 2282993). Conditions: HepG2 Attagene cis-factorial Oct reporter, mRNA; actives raise or lower the signal. The procedure, abridged:
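Using HepG2 cells bearing transfected cis-reporter constructs, mRNA induction was read after 24 h by fluorescent RT-PCR and capillary electrophoresis, with DMSO defining baseline for gain- or loss-of-signal fits.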

The target in assay [8] is Cellular tumor antigen p53 (Homo sapiens) (UniProt P04637). The experiment in a line: ATG_p53_CIS: Attagene CIS-FACTORIAL HepG2 Assay for human p53 Transcription Factor (AID 2282994). Particulars: HepG2 p53 cis-element reporter, Attagene mRNA; actives raise or lower the signal. The procedure, abridged: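 Multiplexed reporter mRNA assay in human HepG2 liver cells; cis-regulated units report endogenous factor activity. Values come from bidirectional curve fitting against DMSO negative control after 24 h treatment.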

Assay [9] is described as follows: BSK_3C_TissueFactor: BioMAP Diversity Plus: 3C Assay for Tissue Factor Biomarker Activity (AID 2282997). Conditions: BioMAP 3C HUVEC, tissue factor biomarker readout; actives raise or lower the signal. The procedure, abridged:
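Primary human umbilical vein endothelial cells in the 3C system were exposed to test chemical for 24 h, then Tissue Factor measured by ELISA. Activity was fitted bidirectionally against DMSO as negative control and baseline.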

Assay [10] can be described thus: BSK_3C_uPAR: BioMAP Diversity Plus: 3C Assay for Urokinase-type plasminogen activator receptor (uPAR) Biomarker Activity (AID 2282998). Particulars: BioMAP 3C HUVEC, uPAR biomarker ELISA; actives raise or lower the signal. In short, it runs like this:
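In this endothelial cell-based assay, human umbilical vein primary cells were treated with chemicals and harvested at 24 h. uPAR was quantified using ELISA, with gains or losses fitted relative to DMSO controls.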
On the technique in general: In an ELISA, binding on a coated surface is turned into a signal by an enzyme label.

Assay [11] is described as follows: BSK_3C_VCAM1: BioMAP Diversity Plus: 3C Assay for Vascular cell adhesion molecule 1 (VCAM1) Biomarker Activity (AID 2282999). Conditions: BioMAP 3C HUVEC, VCAM1 ELISA, cytokine-stimulated; actives raise or lower the signal. The procedure, abridged: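 Human umbilical vein endothelial cells were dosed with compound for 24 h, after which cell-surface VCAM-1 was quantified by ELISA. Bidirectional curve fitting used DMSO as negative control and activity baseline.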

Assay [12] is described as follows: BSK_4H_Eotaxin3: BioMAP Diversity Plus: 4H Assay for Eotaxin 3 Biomarker Activity (AID 2283000).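 Further: CCL26 protein level quantified by ELISA in parallel with SRB cytotoxicity check.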 Particulars: primary human endothelial cells (HUVEC); actives raise or lower the signal. In short, it runs like this:
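HUVEC, 24 h post-dose, ELISA for Eotaxin-3/CCL26. Gain or loss of signal fitted bidirectionally vs DMSO baseline.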

Assay [13] has as its target human Peroxisome Proliferator-activated Receptor alpha (PPARa), PPARA (gene 5465) (UniProt Q07869). Briefly: ATG_PPARa_TRANS: Attagene TRANS-FACTORIAL HepG2 Assay for human Peroxisome Proliferator-activated Receptor alpha (PPARa) (AID 2283001; active means hit-call score of the fitted dose curve at least 0.9, where 1 is the maximum). In short, it runs like this: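 HepG2 cells transiently transfected with multiplexed GAL4-UAS reporter units and chimeric NR-Gal4 constructs were dosed for 24 h. Reporter mRNA was measured by RT-PCR with fluorescent labelling and capillary electrophoresis; gain of signal fitted against DMSO.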

Assay [14] deals with human Peroxisome Proliferator-activated Receptor delta (PPARd), PPARD (gene 5467) (UniProt Q03181). The experiment in a line: ATG_PPARd_TRANS: Attagene TRANS-FACTORIAL HepG2 Assay for human Peroxisome Proliferator-activated Receptor delta (PPARd) (AID 2283002; active means hit-call score of the fitted dose curve at least 0.9, where 1 is the maximum). In short, it runs like this:
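Measured quantity: GAL4-UAS reporter transcript induction in HepG2 after 24 h chemical dosing, with NR-Gal4 chimeras supplied by transient transfection. Detection by RT-PCR and capillary electrophoresis; upward fit against DMSO.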

Read-out in assay [15]: Intercellular Adhesion Molecule 1 (ICAM1), ICAM1 (gene 3383)
Briefly: BSK_3C_ICAM1: BioMAP Diversity Plus: 3C Assay for Intercellular Adhesion Molecule 1 (ICAM1) Biomarker Activity (AID 2283003). Particulars: primary human endothelial cells (HUVEC); actives raise or lower the signal. In short, it runs like this: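 Human vascular endothelial primary cells, 3C conditions, 24 h treatment. ICAM-1 by ELISA.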

The target of assay [16] is Retinoic acid receptor alpha (Homo sapiens) (UniProt P10276). The experiment in a line: ATG_RARa_TRANS: Attagene TRANS-FACTORIAL HepG2 Assay for human Retinoic Acid Receptor alpha (RARa) (AID 2283005; active means hit-call score of the fitted dose curve at least 0.9, where 1 is the maximum). In short, it runs like this: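 HepG2 cells transiently transfected with multiple reporter units expressing chimeric RARα-GAL4 fusion, with GAL4-UAS-driven reporters. After 24 h compound exposure, reporter mRNA induction quantified by RT-PCR and capillary electrophoresis with fluorescent labeling; gain-of-signal fitted relative to DMSO control.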

The nature of assay [17]: BSK_3C_Proliferation: Cell Proliferation Assessment in the BioMAP Diversity Plus: 3C Assay (AID 2283006). Particulars: primary human endothelial cells (HUVEC). In short, it runs like this:
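Proliferation of human vascular endothelial primary cells after 48 h dosing, quantified as SRB-stained protein at 560 nm relative to DMSO.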

Assay [18] has as its target Peroxisome proliferator-activated receptor gamma (Homo sapiens) (UniProt P37231). Briefly: ATG_PPARg_TRANS: Attagene TRANS-FACTORIAL HepG2 Assay for human Peroxisome Proliferator-activated Receptor-gamma (PPARg) (AID 2283007; active means hit-call score of the fitted dose curve at least 0.9, where 1 is the maximum). The procedure, abridged:
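Multiplexed reporter transcription units in HepG2, 24 h dosing, reporter transcripts quantified by fluorescent RT-PCR and capillary electrophoresis. Increase over DMSO scored.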

Assay [19] addresses Nuclear receptor subfamily 1 group I member 2 (Homo sapiens) (UniProt O75469). Briefly: ATG_PXR_TRANS: Attagene TRANS-FACTORIAL HepG2 Assay for human Pregnane X Receptor (PXR) (AID 2283008; active means hit-call score of the fitted dose curve at least 0.9, where 1 is the maximum). In short, it runs like this: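 Measures mRNA induction of a GAL4-UAS-driven reporter in human HepG2 cells transiently expressing PXR fused to Gal4, following 24 h treatment. DMSO served as negative control and baseline.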

Assay [20] deals with human Retinoic Acid Receptor gamma (RARg), RARG (gene 5916) (UniProt P13631). The experiment in a line: ATG_RARg_TRANS: Attagene TRANS-FACTORIAL HepG2 Assay for human Retinoic Acid Receptor gamma (RARg) (AID 2283009; active means hit-call score of the fitted dose curve at least 0.9, where 1 is the maximum). The procedure, abridged: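 HepG2, RARg-GAL4 TRANS system, 24 h exposure; reporter mRNA by RT-PCR + CE fluorescence; increase over DMSO.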

Inconclusive results are not listed. The source made the active and inactive calls. How the source made its calls, unless noted: active means hit-call score of the fitted dose curve at least 0.9, where 1 is the maximum; inactive means score below 0.9.

Cellular tumor antigen p53 (Homo sapiens), sequence (P04637 whole entry, looked up): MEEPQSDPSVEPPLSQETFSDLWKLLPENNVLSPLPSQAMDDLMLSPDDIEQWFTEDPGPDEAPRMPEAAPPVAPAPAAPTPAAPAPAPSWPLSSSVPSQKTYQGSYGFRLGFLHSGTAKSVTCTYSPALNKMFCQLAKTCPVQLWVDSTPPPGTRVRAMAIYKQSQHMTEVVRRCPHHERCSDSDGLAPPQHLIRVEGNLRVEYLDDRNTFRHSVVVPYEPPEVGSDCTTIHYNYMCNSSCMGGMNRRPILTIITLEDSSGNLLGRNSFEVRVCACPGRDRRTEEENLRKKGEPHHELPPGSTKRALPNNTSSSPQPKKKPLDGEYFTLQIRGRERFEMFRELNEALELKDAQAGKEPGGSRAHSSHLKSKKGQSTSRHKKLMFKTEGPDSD
Nuclear respiratory factor 1 (Homo sapiens), sequence (Q16656 whole entry, looked up): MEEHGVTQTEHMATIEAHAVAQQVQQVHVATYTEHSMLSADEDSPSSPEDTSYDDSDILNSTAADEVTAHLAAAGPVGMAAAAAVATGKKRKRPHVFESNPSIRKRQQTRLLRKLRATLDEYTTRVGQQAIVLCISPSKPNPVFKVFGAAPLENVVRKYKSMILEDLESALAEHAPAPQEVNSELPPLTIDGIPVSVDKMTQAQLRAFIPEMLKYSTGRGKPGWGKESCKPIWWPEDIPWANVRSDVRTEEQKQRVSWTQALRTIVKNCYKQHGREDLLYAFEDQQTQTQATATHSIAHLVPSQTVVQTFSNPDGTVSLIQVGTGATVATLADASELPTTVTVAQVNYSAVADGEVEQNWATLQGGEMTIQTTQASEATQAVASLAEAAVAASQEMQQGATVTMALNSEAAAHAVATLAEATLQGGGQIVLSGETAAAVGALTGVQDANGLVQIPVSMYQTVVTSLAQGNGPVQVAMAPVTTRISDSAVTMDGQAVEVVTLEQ
Transcriptional activator Myb (Homo sapiens), sequence (P10242 whole entry, looked up): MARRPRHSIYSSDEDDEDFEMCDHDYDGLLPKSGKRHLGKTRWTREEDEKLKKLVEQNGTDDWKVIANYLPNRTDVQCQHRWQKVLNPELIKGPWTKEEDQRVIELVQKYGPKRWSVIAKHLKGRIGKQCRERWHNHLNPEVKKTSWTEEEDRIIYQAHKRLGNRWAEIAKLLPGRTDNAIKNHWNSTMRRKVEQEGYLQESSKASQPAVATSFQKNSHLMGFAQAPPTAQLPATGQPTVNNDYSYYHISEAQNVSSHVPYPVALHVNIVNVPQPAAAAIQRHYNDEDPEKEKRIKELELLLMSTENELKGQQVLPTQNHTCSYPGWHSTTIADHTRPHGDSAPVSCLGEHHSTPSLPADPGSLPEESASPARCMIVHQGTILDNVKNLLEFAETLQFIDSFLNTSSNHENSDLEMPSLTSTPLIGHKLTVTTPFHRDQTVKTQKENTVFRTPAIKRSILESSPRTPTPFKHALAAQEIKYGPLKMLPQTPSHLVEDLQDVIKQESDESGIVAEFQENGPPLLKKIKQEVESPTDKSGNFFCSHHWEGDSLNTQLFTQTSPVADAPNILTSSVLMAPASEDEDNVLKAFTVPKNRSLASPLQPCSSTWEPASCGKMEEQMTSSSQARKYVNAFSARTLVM
Nuclear receptor subfamily 1 group I member 2 (Homo sapiens), sequence (O75469 whole entry, looked up, the tested form may be a part): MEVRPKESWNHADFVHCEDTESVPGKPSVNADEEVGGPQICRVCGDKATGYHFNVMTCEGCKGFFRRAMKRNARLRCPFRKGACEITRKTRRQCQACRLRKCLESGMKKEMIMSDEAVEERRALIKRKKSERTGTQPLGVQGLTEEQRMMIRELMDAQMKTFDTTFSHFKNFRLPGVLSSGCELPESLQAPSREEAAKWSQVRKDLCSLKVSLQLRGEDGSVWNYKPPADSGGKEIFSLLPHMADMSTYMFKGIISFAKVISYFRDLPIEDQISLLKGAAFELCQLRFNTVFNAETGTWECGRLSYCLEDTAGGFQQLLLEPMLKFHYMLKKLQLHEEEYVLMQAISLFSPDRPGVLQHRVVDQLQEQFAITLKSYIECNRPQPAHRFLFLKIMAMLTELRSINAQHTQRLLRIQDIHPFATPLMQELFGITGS
Peroxisome proliferator-activated receptor gamma (Homo sapiens), sequence (P37231 whole entry, looked up): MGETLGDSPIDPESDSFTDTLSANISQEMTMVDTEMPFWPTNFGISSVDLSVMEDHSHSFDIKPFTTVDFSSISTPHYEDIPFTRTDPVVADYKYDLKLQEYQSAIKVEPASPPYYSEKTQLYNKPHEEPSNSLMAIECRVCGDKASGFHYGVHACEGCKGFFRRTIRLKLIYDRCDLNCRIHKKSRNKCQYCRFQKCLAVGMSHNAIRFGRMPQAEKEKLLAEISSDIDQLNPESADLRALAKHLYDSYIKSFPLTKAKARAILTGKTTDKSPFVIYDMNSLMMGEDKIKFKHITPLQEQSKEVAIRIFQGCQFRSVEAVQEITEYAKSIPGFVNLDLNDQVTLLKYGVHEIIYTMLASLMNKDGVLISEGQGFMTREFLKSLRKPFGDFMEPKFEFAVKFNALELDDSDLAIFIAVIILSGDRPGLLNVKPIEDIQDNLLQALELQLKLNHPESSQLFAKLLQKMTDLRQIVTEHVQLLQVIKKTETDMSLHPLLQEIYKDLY
human Peroxisome Proliferator-activated Receptor alpha (PPARa), PPARA (gene 5465), sequence (Q07869 whole entry, looked up, the tested form may be a part): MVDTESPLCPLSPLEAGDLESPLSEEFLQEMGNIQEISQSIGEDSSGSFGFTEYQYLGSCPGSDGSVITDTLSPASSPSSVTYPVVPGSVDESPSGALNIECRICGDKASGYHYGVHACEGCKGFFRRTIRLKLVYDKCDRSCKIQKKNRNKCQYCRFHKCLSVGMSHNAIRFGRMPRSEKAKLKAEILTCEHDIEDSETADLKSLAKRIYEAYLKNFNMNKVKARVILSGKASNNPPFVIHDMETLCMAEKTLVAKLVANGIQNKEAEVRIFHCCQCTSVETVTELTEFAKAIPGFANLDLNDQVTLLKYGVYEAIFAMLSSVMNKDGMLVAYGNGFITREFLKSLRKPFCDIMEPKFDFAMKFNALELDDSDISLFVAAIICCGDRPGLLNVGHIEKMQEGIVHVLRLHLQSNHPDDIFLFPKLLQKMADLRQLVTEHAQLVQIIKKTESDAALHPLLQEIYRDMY
human Peroxisome Proliferator-activated Receptor delta (PPARd), PPARD (gene 5467), sequence (Q03181 whole entry, looked up, the tested form may be a part): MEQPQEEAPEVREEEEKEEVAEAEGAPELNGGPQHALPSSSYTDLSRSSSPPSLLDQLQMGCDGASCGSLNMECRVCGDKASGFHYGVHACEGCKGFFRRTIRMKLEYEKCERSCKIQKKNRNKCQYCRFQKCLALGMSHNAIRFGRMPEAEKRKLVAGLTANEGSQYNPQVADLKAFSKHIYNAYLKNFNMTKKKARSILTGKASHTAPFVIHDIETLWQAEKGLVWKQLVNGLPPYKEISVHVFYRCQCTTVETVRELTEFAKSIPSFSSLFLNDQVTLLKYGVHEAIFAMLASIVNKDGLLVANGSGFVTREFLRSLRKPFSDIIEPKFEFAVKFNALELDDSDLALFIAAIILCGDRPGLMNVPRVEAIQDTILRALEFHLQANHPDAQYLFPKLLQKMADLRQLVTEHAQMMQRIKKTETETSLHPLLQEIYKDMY
Myc proto-oncogene protein (Homo sapiens), sequence (P01106 whole entry, looked up): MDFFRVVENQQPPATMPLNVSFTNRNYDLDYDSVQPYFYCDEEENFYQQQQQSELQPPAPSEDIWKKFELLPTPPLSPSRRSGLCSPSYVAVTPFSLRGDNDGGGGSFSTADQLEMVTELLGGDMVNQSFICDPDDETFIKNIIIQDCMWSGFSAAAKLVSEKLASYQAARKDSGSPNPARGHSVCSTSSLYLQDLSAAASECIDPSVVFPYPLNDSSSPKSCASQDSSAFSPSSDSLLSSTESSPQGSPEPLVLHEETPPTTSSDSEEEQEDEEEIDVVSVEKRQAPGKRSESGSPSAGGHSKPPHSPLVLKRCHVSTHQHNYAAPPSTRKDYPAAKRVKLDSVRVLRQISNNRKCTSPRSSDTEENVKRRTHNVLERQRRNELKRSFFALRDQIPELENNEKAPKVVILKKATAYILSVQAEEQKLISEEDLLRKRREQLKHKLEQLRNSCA
human Retinoic Acid Receptor gamma (RARg), RARG (gene 5916), sequence (P13631 whole entry, looked up, the tested form may be a part): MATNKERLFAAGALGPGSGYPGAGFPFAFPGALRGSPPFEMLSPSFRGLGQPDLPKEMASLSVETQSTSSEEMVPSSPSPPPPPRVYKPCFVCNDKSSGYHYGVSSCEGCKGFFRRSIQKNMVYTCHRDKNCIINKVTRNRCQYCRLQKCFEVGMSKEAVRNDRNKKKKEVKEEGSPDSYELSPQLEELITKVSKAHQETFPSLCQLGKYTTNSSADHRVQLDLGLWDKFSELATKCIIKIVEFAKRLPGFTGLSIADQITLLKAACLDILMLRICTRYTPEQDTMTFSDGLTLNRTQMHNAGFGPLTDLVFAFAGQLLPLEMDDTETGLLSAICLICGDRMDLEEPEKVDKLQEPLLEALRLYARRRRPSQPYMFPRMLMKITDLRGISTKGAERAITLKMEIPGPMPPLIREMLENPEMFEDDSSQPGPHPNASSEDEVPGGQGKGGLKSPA
Retinoic acid receptor alpha (Homo sapiens), sequence (P10276 whole entry, looked up, the tested form may be a part): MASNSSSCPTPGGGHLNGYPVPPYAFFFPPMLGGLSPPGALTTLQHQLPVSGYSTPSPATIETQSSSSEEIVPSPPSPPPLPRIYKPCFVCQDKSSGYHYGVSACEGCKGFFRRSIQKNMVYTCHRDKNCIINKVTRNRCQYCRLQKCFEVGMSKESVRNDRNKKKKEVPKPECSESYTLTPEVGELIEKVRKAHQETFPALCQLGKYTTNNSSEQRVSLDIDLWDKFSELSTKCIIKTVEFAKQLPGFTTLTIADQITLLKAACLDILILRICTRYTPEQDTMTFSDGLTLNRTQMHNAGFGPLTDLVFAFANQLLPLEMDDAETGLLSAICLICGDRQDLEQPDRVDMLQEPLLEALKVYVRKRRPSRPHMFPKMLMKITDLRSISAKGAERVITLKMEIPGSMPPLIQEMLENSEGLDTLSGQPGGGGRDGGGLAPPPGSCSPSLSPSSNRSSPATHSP

The AC50 is the midpoint of the concentration-response curve, whichever way the signal moves. Take `CCCCOCCOP(=O)(OCCOCCCC)OCCOCCCC`: the molecule was classed as inactive in [1], in assay [2], in assay [3], in [4], in assay [5] and in assay [6]. Further, the call in assay [7], in assay [8], in assay [9], in assay [10], in assay [11] and in assay [12] was inactive. In addition, the molecule was called inactive in assay [13], in [14], in assay [15], in assay [16], in assay [17] and in assay [19]. For the same molecule, the outcome in assay [20] was inactive. In addition, the AC50 in [18] was 58.7 µM (active).
`O=C(O)C1C(C(=O)O)C2(Cl)C(Cl)=C(Cl)C1(Cl)C2(Cl)Cl` (centres undefined): the call in assay [1], in [2], in assay [3], in [4], in assay [5] and in assay [6] was inactive. The result in [7], in assay [8], in assay [9], in assay [10], in assay [11] and in assay [12] was inactive. Further, the result in assay [13], in assay [15], in assay [17] and in assay [19] was inactive.
`Oc1ccc(I)cc1`: the call in assay [1], in assay [2], in assay [3], in assay [4], in assay [5] and in [7] was inactive. In addition, the molecule was called inactive in assay [8], in assay [13], in assay [14], in assay [18] and in assay [19]. Further, the AC50 in [6] is 67.3 µM (active).
As to `CNC(=O)Oc1ccc(N(C)C)c(C)c1`, the result in assay [1], in assay [2], in [3], in assay [4], in [5] and in [6] was inactive. For the same molecule, the molecule was classed as inactive in assay [7], in assay [8], in [14], in assay [18] and in [19].
